In PubChem BioAssay (NCI):
About 83,000 compounds went through this panel and 20% of them were active in at least one assay; those are over-represented in the sample as a whole.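 Note: values are percent growth. 100 is the growth of untreated cells, values between 100 and 0 indicate rising inhibition; between -100 and 0 indicates cell death.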 Values without a mark were called inactive. Activity calls are given as the source filed them. Rule for the calls: active = growth percent below 10; inactive = the rest.

What was measured:
Experiment in all cases: NCI-60 one-dose screen, 48 h (100 = growth as untreated, 0 = no growth, -100 = all killed)
Conditions in all cases: 10 µM unless noted
[1] = system: DU-145 prostate
[2] = system: K-562 leukemia
[3] = system: MALME-3M melanoma
[4] = system: MDA-MB-231 breast
[5] = system: RXF 393 renal
[6] = system: SF-268 CNS
[7] = system: SF-295 CNS
[8] = system: SF-539 CNS
[9] = system: UACC-257 melanoma
[10] = system: M14 melanoma

COc1cc(CCC[P+](c2ccccc2)(c2ccccc2)c2ccccc2)c(OC)c2c1OCO2
growth [1]: 28.5% | growth [2]: 14.4% | growth [3]: 3.07% (active) | growth [4]: -0.787% (active) | growth [5]: 64.3% | growth [6]: 13% | growth [7]: 66.9% | growth [8]: 46.9% | growth [9]: 5.75% (active) | growth [10]: 17.4%

Cc1cccc(OCC(O)CN2CCN(c3ccc(Cl)cc3)CC2)c1 (stereo not given)
growth [1]: 113% | growth [2]: 96.9% | growth [3]: 153% | growth [4]: 98.7% | growth [5]: 118% | growth [6]: 99.4% | growth [7]: 94.5% | growth [8]: 104% | growth [9]: 108% | growth [10]: 94.7%

CC(=O)N1N=C(c2ccc(Nc3nc(Nc4ccc(F)cc4)nc(Nc4ccc(Cl)cc4)n3)cc2)CC1c1ccc(Cl)cc1 (stereo not given)
growth [1]: 111% | growth [2]: 88.1% | growth [3]: 110% | growth [4]: 76.2% | growth [5]: 88.8% | growth [6]: 124% | growth [7]: 123% | growth [8]: 109% | growth [9]: 104% | growth [10]: 108%

CNCCCNc1nc2ccccc2c2c(=O)c3cc(F)ccc3sc12
growth [1]: 2.57% (active) | growth [2]: -38.7% (active) | growth [3]: 84.2% | growth [4]: -53.7% (active) | growth [5]: 45.6% | growth [6]: 51.5% | growth [7]: 81.5% | growth [8]: 1.04% (active) | growth [9]: 91.6% | growth [10]: -53.2% (active)

CCC(=O)Nc1ccc(-c2nc(-c3cccc(OC)c3)c(-c3ccnc(Br)c3)[nH]2)cc1
growth [1]: 70.6% | growth [2]: 24.1% | growth [3]: 69.4% | growth [4]: 71.8% | growth [5]: -22.8% (active) | growth [6]: 75.8% | growth [7]: 16.1% | growth [8]: 51.1% | growth [9]: 74.4% | growth [10]: 63.1%

Cc1nc(/N=C(\N)NC(=O)Nc2cccc(Cl)c2)sc1C
growth [1]: 90% | growth [2]: 17% | growth [3]: 62% | growth [4]: 87.9% | growth [5]: 87.8% | growth [6]: 89.5% | growth [7]: 77.2% | growth [8]: 78.3% | growth [9]: 71.7% | growth [10]: 50.5%

C=CCNc1ccc2c3c(cccc13)C(=O)N(N1C(=O)c3cccc4cccc(c34)C1=O)C2=O
growth [1]: 109% | growth [2]: 103% | growth [3]: 110% | growth [4]: 108% | growth [5]: 104% | growth [6]: 98.1% | growth [7]: 102% | growth [8]: 99.8% | growth [9]: 98.5% | growth [10]: 102%

C=C1C(=O)O[C@H]2[C@H]1CC/C(COC(=O)CSCC(=O)OC/C1=C/CC[C@@]3(C)O[C@H]3[C@H]3OC(=O)C(=C)[C@@H]3CC1)=C\CC[C@@]1(C)O[C@@H]21
growth [1]: 50.3% | growth [2]: 9.77% (active) | growth [3]: -10.3% (active) | growth [4]: -16.8% (active) | growth [5]: -86.3% (active) | growth [6]: 57.8% | growth [7]: 88.1% | growth [8]: 19.3% | growth [9]: 9.23% (active) | growth [10]: 1.21% (active)

Cc1ccc(-c2nc(N3CCN(CC(=O)Nc4ccc(Cl)cc4)CC3)c3ccccc3n2)cc1
growth [1]: 88.7% | growth [2]: 72.9% | growth [3]: 101% | growth [4]: 80.1% | growth [5]: 74.9% | growth [6]: 83.9% | growth [7]: 95.6% | growth [8]: 99.6% | growth [9]: 104% | growth [10]: 99.1%

CCOC(=O)Nc1ccc(-c2nc(-c3cccc(OCCN4CCOCC4)c3)c(-c3ccnc(Br)c3)[nH]2)cc1
growth [1]: 67.2% | growth [2]: 1.64% (active) | growth [3]: 40.3% | growth [4]: 46.2% | growth [5]: -25.9% (active) | growth [6]: 62.3% | growth [7]: -53.9% (active) | growth [8]: 23.4% | growth [9]: 60% | growth [10]: 57.4%

c1cc2nc(-c3cn[nH]c3)c3c(c2cc1-c1cn[nH]c1)C1CCC3C1 (stereo not given)
growth [1]: 81.4% | growth [2]: 65% | growth [3]: 61.4% | growth [4]: 53% | growth [5]: 15.3% | growth [6]: 77% | growth [7]: 57.8% | growth [8]: 66.7% | growth [9]: 83.9% | growth [10]: 69.3%

CCOC(=O)Nc1ccc(C(=O)/C=C/c2ccccc2)cc1
growth [1]: 86.4% | growth [2]: 24.2% | growth [3]: 103% | growth [4]: 95.9% | growth [5]: 36.8% | growth [6]: 93.8% | growth [7]: 106% | growth [8]: 67.9% | growth [9]: 115% | growth [10]: 79.2%

CNc1nc2c(s1)C(c1cc(F)ccc1F)CC(=O)N2 (stereo not given)
growth [1]: 76.3% | growth [2]: 18.5% | growth [3]: 70.2% | growth [4]: 69.6% | growth [5]: 75.5% | growth [6]: 79.3% | growth [7]: 87.4% | growth [8]: 53.8% | growth [9]: 86.7% | growth [10]: 47.3%
